Measured values from PubChem BioAssay AID1159580 (chemical genetic matrix, 2015).
Where “and” joins values, the source holds several entries; their conditions need not be identical. Equal entries are not always repeated. Out of some 5,500 compounds screened, about 2,000 (36%) were called active. Not shown: some 18% with an inconclusive outcome. Rule as the data show it: active = normalized growth mostly below about 0.91 (no sharp cut-off); inconclusive = no clear call, values can overlap the other calls; inactive = mostly above about 0.92. Some of the results follow.

Experiment: chemical genetic growth profiling, strain panel (AID 1159580);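 also: tested at 20 µM; growth read once vehicle control cultures reached saturation at 30 °C; 1 = growth at the plate median or of vehicle wells; lower values mean less growth of the strain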
Conditions: growth OD

Measured: normalized growth

CC(N)C(=O)OC(C)(C)Cc1ccc(Cl)cc1 (stereo unspecified)
inactive: S. cerevisiae deletion strains, locus YJR075W, strain HOC1, hits give low values 0.986 and 1 | S. cerevisiae deletion strains, locus YKL009W, strain mrt4, hits give low values 0.922 | S. cerevisiae deletion strains, locus YKL068W, hits give low values 0.992 | S. cerevisiae deletion strains, locus YKL085W, strain MDH1 (second series), hits give low values 0.98 | S. cerevisiae deletion strains, locus YKL085W, strain MDH1, hits give low values 0.98 | S. cerevisiae deletion strains, locus YKL160W, strain elf1, hits give low values 1.02 | S. cerevisiae deletion strains, locus YKL190W, strain CNB1, hits give low values 0.989 | S. cerevisiae deletion strains, locus YKR001C, strain vps1, hits give low values 1.03 | S. cerevisiae deletion strains, locus YKR026C, strain gcn3, hits give low values 0.998 | S. cerevisiae deletion strains, locus YKR091W, strain srl3, hits give low values 1.01 | S. cerevisiae deletion strains, locus YLL001W, strain dnm1, hits give low values 0.977 | S. cerevisiae deletion strains, locus YLL026W, hits give low values 1.01 | S. cerevisiae deletion strains, locus YLL041C, strain sdh2, hits give low values 1.02 | S. cerevisiae deletion strains, locus YLR027C, strain aat2, hits give low values 1.01 | S. cerevisiae deletion strains, locus YLR039C, strain RIC1, hits give low values 1.03 | S. cerevisiae deletion strains, locus YLR058C, strain SHM2, hits give low values 0.97 | S. cerevisiae deletion strains, locus YLR102C, strain apc9, hits give low values 0.995 | S. cerevisiae deletion strains, locus YLR113W, strain HOG1, hits give low values 1.01 | S. cerevisiae deletion strains, locus YLR221C, strain rsa3, hits give low values 1.02 | S. cerevisiae deletion strains, locus YLR258W, strain gsy2, hits give low values 1.02 | S. cerevisiae deletion strains, locus YLR262C, strain YPT6 (second series), hits give low values 1.06 | S. cerevisiae deletion strains, locus YLR262C, strain YPT6, hits give low values 0.986 | S. cerevisiae deletion strains, locus YLR268W, strain sec22, hits give low values 1.07 | S. cerevisiae deletion strains, locus YLR320W, strain mms22, hits give low values 1.04 | S. cerevisiae deletion strains, locus YLR330W, strain CHS5, hits give low values 0.988 | S. cerevisiae deletion strains, locus YLR342W, strain FKS1 (second series), hits give low values 0.928 | S. cerevisiae deletion strains, locus YLR342W, strain FKS1, hits give low values 1.02 | S. cerevisiae deletion strains, locus YLR357W, strain rsc2, hits give low values 1.03 | S. cerevisiae deletion strains, locus YLR370C, strain arc18, hits give low values 1.01 | S. cerevisiae deletion strains, locus YLR371W, strain rom2, hits give low values 0.986 | S. cerevisiae deletion strains, locus YLR384C, strain iki3, hits give low values 1.01 | S. cerevisiae deletion strains, locus YLR418C, strain cdc73, hits give low values 0.983 | S. cerevisiae deletion strains, locus YML016C, strain PPZ1, hits give low values 0.984 | S. cerevisiae deletion strains, locus YML032C, strain rad52, hits give low values 0.982 | S. cerevisiae deletion strains, locus YML120C, strain ndi1, hits give low values 1.02 | S. cerevisiae deletion strains, locus YML124C, strain tub3, hits give low values 0.985 | S. cerevisiae deletion strains, locus YMR058W, strain fet3, hits give low values 1.03 | S. cerevisiae deletion strains, locus YMR078C, strain ctf18, hits give low values 0.98 | S. cerevisiae deletion strains, locus YMR125W, strain sto1, hits give low values 1.01 | S. cerevisiae deletion strains, locus YMR129W, hits give low values 1.02 | S. cerevisiae deletion strains, locus YMR205C, strain PFK2, hits give low values 1.02 | S. cerevisiae deletion strains, locus YMR223W, strain ubp8, hits give low values 0.94 | S. cerevisiae deletion strains, locus YMR231W, strain pep5, hits give low values 1.02 | S. cerevisiae deletion strains, locus YMR263W, strain SAP30, hits give low values 0.984 and 1.02 | S. cerevisiae deletion strains, locus YMR307W, strain GAS1, hits give low values 1.04 | S. cerevisiae deletion strains, locus YNL067W, strain RPL9B, hits give low values 0.996 | S. cerevisiae deletion strains, locus YNL071W, strain lat1, hits give low values 1.02 | S. cerevisiae deletion strains, locus YNL128W, strain TEP1, hits give low values 0.975 and 1.02 | S. cerevisiae deletion strains, locus YNL153C, strain GIM3, hits give low values 0.992 | S. cerevisiae deletion strains, locus YNL175C, strain NOP13, hits give low values 1.04 | S. cerevisiae deletion strains, locus YNL183C, strain NPR1, hits give low values 0.982 | S. cerevisiae deletion strains, locus YNL197C, strain WHI3, hits give low values 1.09 | S. cerevisiae deletion strains, locus YNL209W, strain ssb2, hits give low values 1.02 | S. cerevisiae deletion strains, locus YNL224C, strain SQS1, hits give low values 1.05 | S. cerevisiae deletion strains, locus YNL233W, strain BNI4, hits give low values 0.983 | S. cerevisiae deletion strains, locus YNL248C, strain rpa49, hits give low values 1.02 | S. cerevisiae deletion strains, locus YNL250W, strain rad50, hits give low values 0.975 | S. cerevisiae deletion strains, locus YNL271C, strain bni1, hits give low values 1 | S. cerevisiae deletion strains, locus YNL298W, strain CLA4, hits give low values 0.981 | S. cerevisiae deletion strains, locus YNL307C, strain MCK1, hits give low values 0.972 | S. cerevisiae deletion strains, locus YNL322C, strain KRE1 (second series), hits give low values 1.01 | S. cerevisiae deletion strains, locus YNL322C, strain KRE1, hits give low values 0.986 | S. cerevisiae deletion strains, locus YNR049C, strain mso1, hits give low values 1.01 | S. cerevisiae deletion strains, locus YNR052C, strain pop2, hits give low values 0.986 | S. cerevisiae deletion strains, locus YOL006C, strain TOP1, hits give low values 1.05 | S. cerevisiae deletion strains, locus YOL012C, strain htz1 1 | S. cerevisiae deletion strains, locus YOL147C, strain pex11, hits give low values 0.988 | S. cerevisiae deletion strains, locus YOR001W, strain rrp6, hits give low values 1.06 | S. cerevisiae deletion strains, locus YOR061W, strain CKA2, hits give low values 0.975 | S. cerevisiae deletion strains, locus YOR069W, strain VPS5, hits give low values 0.981 | S. cerevisiae deletion strains, locus YOR070C, strain gyp1, hits give low values 1.02 | S. cerevisiae deletion strains, locus YOR080W, strain dia2, hits give low values 1.03 | S. cerevisiae deletion strains, locus YOR083W, strain WHI5 (second series), hits give low values 1.04 | S. cerevisiae deletion strains, locus YOR083W, strain WHI5, hits give low values 1.01 | S. cerevisiae deletion strains, locus YOR106W, strain vam3, hits give low values 1.07 | S. cerevisiae deletion strains, locus YOR136W, strain idh2, hits give low values 0.977 | S. cerevisiae deletion strains, locus YOR144C, strain elg1, hits give low values 0.988 | S. cerevisiae deletion strains, locus YOR184W, strain ser1, hits give low values 0.993 | S. cerevisiae deletion strains, locus YOR231W, strain MKK1, hits give low values 1.02 | S. cerevisiae deletion strains, locus YOR265W, strain rbl2, hits give low values 1.01 | S. cerevisiae deletion strains, locus YOR270C, strain vph1, hits give low values 1.09 | S. cerevisiae deletion strains, locus YOR290C, strain snf2, hits give low values 1.02 | S. cerevisiae deletion strains, locus YOR316C, strain cot1, hits give low values 0.99 | S. cerevisiae deletion strains, locus YPL051W, strain arl3, hits give low values 1.02 | S. cerevisiae deletion strains, locus YPL055C, strain LGE1, hits give low values 0.937 and 1.01 | S. cerevisiae deletion strains, locus YPL078C, strain atp4, hits give low values 1.01 | S. cerevisiae deletion strains, locus YPL106C, strain sse1, hits give low values 1.07 | S. cerevisiae deletion strains, locus YPL240C, strain hsp82, hits give low values 0.977 | S. cerevisiae deletion strains, locus YPL241C, strain CIN2, hits give low values 0.994 and 1.01 | S. cerevisiae deletion strains, locus YPL256C, strain CLN2, hits give low values 1.03 | S. cerevisiae deletion strains, locus YPR119W, strain clb2, hits give low values 0.989 | S. cerevisiae deletion strains, locus YPR141C, strain kar3, hits give low values 0.974 | S. cerevisiae deletion strains, locus YPR163C, strain tif3, hits give low values 0.993 | S. cerevisiae deletion strains, locus YPR167C, strain met16, hits give low values 0.993 | S. cerevisiae deletion strains, strain wtn01, hits give low values 0.995 | S. cerevisiae strains, strain wild type, hits give low values 0.982
